{"source": "PubChem BioAssay (Tox21)", "key": {"[1]": {"biological_target": "Nuclear receptor subfamily 1 group I member 2 (Rattus norvegicus) (UniProt Q9R1A7)", "sequence (Q9R1A7 whole entry, looked up)": "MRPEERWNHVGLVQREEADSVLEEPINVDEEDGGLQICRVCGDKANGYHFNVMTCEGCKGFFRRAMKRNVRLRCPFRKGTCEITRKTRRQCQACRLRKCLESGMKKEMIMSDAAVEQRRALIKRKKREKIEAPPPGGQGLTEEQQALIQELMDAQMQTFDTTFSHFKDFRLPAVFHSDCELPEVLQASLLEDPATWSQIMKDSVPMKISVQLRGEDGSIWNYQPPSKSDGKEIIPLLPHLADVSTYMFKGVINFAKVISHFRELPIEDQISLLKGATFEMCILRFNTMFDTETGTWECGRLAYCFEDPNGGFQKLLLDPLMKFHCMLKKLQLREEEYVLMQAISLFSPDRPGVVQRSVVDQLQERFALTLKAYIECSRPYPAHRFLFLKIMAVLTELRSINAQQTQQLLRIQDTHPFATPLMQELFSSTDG", "experiment": "Rat pregnane X receptor (rPXR) activation by small molecules, qHTS assay (AID 1346983); further: nearly all actives have a fitted effect of over 20% in size", "conditions": "rPXR luciferase reporter cells, One-Glo luminescence, 24 h; max activation: stronger effect = higher value", "procedure,_shortened": "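Cell-based rPXR luciferase reporter assay, 2,000 cells per well, rested 5hr at 37 C before compound addition in DMSO, then 24 hr at 37 C. One-Glo reagent was added and luminescence read after 30 min at room temperature.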"}, "[2]": {"biological_target": "Nuclear receptor subfamily 1 group I member 2 (Homo sapiens) (UniProt O75469)", "experiment": "CYP3A4 induction through human pregnane X receptor (PXR) by small molecules, qHTS assay (AID 1346984); further: nearly all actives have a fitted effect of over 40% in size; further: potency means the concentration at half of the fitted maximal effect", "procedure,_shortened": "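Induction measured in HepG2-based DPX-2 cells co-expressing human PXR and a CYP3A4 promoter-driven luciferase. After a 24-hour compound exposure, cells received CYP3A4 luciferin substrate at 3uM final for 3 hours, and light output was then recorded.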"}, "[3]": {"biological_target": "Nuclear receptor subfamily 1 group I member 2 (Homo sapiens) (UniProt O75469)", "experiment": "Human pregnane X receptor (PXR) activation by small molecules, qHTS assay (AID 1346985); further: nearly all actives have a fitted effect of over 40% in size; further: potency means the concentration at half of the fitted maximal effect", "procedure,_shortened": "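DPX-2 cells (HepG2 co-transfected with a PXR response element and a CYP3A4-promoter luciferase construct) were seeded at 2,000 per well, rested 5 hr at 37C, then exposed to DMSO-dissolved compounds for 24 hr. Activation was read as luciferase luminescence.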"}}, "note": "“And” between values parts separate entries of the source, which are not always exact repeats. Equal values may be shown once. Results filed as inconclusive are left out. Where a call stands in place of a potency, no number is given. More than one record can exist for a structure, and the calls need not agree. The source made the active and inactive calls. The call rests on the fitted dose curve; in most records, active means well fitted curve in the direction sought with a large enough effect in the repeat runs; inconclusive means weak or mixed curves; inactive means no such curve, though single readings can be large; an effect the other way counts as inactive or inconclusive. Non-standard residues stand in square brackets, D forms with d. Residues, ends and D or L forms follow the SMILES beside them. Orn = NCCC[C@H](N)C(=O)O"}
{"smiles": "CC(=O)OCC(=O)[C@@]1(O)CC[C@H]2[C@@H]3CCC4=CC(=O)CC[C@]4(C)C3=CC[C@@]21C", "values": [{"measurement": "max activation", "setting": "[1]", "value": "-1.67% (inactive)"}, {"measurement": "Potency", "setting": "[2]", "value": "inactive"}, {"measurement": "Potency", "setting": "[3]", "value": "inactive"}]}
{"smiles": "O=C1[O][Bi][O]c2ccccc21", "values": [{"measurement": "max activation", "setting": "[1]", "value": "-4.48% (inactive)"}, {"measurement": "Potency", "setting": "[2]", "value": "inactive"}, {"measurement": "Potency", "setting": "[3]", "value": "inactive"}]}
{"smiles": "Cc1onc(-c2c(F)cccc2Cl)c1C(=O)N[C@@H]1C(=O)N2[C@@H]1SC(C)(C)[C@@H]2C(=O)O", "values": [{"measurement": "max activation", "setting": "[1]", "value": "-1.83% (inactive) and -3.33% (inactive)"}, {"measurement": "Potency", "setting": "[2]", "value": "inactive"}, {"measurement": "Potency", "setting": "[3]", "value": "inactive and 25.1 µM (active)"}]}
{"smiles": "NC(=O)C1c2ccccc2CCc2ccccc21", "values": [{"measurement": "max activation", "setting": "[1]", "value": "-2.21% (inactive)"}, {"measurement": "Potency", "setting": "[2]", "value": "inactive"}, {"measurement": "Potency", "setting": "[3]", "value": "inactive"}]}
{"smiles": "CN(Cc1ccccc1)Cc1ccccc1", "values": [{"measurement": "max activation", "setting": "[1]", "value": "-2.9% (inactive)"}, {"measurement": "Potency", "setting": "[2]", "value": "inactive"}, {"measurement": "Potency", "setting": "[3]", "value": "inactive"}]}
{"smiles": "COc1ccc([C@@H]2CC(=O)c3c(O)cc(O[C@@H]4O[C@H](CO[C@@H]5O[C@@H](C)[C@H](O)[C@@H](O)[C@H]5O)[C@@H](O)[C@H](O)[C@H]4O)cc3O2)cc1O", "values": [{"measurement": "max activation", "setting": "[1]", "value": "-3.19% (inactive)"}, {"measurement": "Potency", "setting": "[2]", "value": "inactive"}, {"measurement": "Potency", "setting": "[3]", "value": "inactive"}]}
{"smiles": "c1ccc2c(c1)OCC(CN1CCCCC1)O2", "note": "(stereo unspecified)", "values": [{"measurement": "max activation", "setting": "[1]", "value": "-3.94% (inactive)"}, {"measurement": "Potency", "setting": "[2]", "value": "inactive"}, {"measurement": "Potency", "setting": "[3]", "value": "inactive"}]}
{"smiles": "CCCCCCCCCCCCCCCC(=O)OC[C@H](COP(=O)([O-])OCC[N+](C)(C)C)OC(=O)CCCCCCCCCCCCCCC", "values": [{"measurement": "max activation", "setting": "[1]", "value": "0.686% (inactive)"}, {"measurement": "Potency", "setting": "[2]", "value": "inactive"}, {"measurement": "Potency", "setting": "[3]", "value": "inactive"}]}
{"smiles": "N=C(N)c1ccc(/C=C/c2ccc(C(=N)N)cc2O)cc1", "values": [{"measurement": "max activation", "setting": "[1]", "value": "-1.55% (inactive)"}, {"measurement": "Potency", "setting": "[2]", "value": "inactive"}, {"measurement": "Potency", "setting": "[3]", "value": "inactive"}]}
{"smiles": "C[C@H](O)CN(C)C", "values": [{"measurement": "max activation", "setting": "[1]", "value": "-2.23% (inactive)"}, {"measurement": "Potency", "setting": "[2]", "value": "inactive"}, {"measurement": "Potency", "setting": "[3]", "value": "inactive"}]}
{"smiles": "CC[C@H]1OC(=O)[C@H](C)C(=O)[C@H](C)[C@@H](O[C@@H]2O[C@H](C)C[C@H](N(C)C)[C@H]2O)[C@](C)(OC)C[C@@H](C)C(=O)[C@H](C)[C@H]2N(CCCCn3cnc(-c4cccnc4)c3)C(=O)O[C@]12C", "values": [{"measurement": "max activation", "setting": "[1]", "value": "2.76% (inactive)"}, {"measurement": "Potency", "setting": "[2]", "value": "inactive and 501 nM (active)"}, {"measurement": "Potency", "setting": "[3]", "value": "inactive and 794 nM (active)"}]}
{"smiles": "NC(=O)[C@@H]1CCCN1C(=O)[C@H](Cc1cnc[nH]1)NC(=O)[C@@H]1CCC(=O)N1", "values": [{"measurement": "max activation", "setting": "[1]", "value": "-0.96% (inactive)"}, {"measurement": "Potency", "setting": "[2]", "value": "inactive"}, {"measurement": "Potency", "setting": "[3]", "value": "inactive"}]}
{"smiles": "CC(C)CCC[C@@H](C)[C@H]1CC[C@H]2[C@@H]3CC=C4C[C@@H](O)CC[C@]4(C)[C@H]3CC[C@]12C", "values": [{"measurement": "max activation", "setting": "[1]", "value": "-2.66% (inactive)"}, {"measurement": "Potency", "setting": "[2]", "value": "inactive"}, {"measurement": "Potency", "setting": "[3]", "value": "inactive"}]}
{"smiles": "C=C(Nc1ccc(OCC)cc1)Nc1ccc(OCC)cc1", "values": [{"measurement": "max activation", "setting": "[1]", "value": "-1.1% (inactive) and 0.608% (inactive)"}, {"measurement": "Potency", "setting": "[2]", "value": "inactive"}, {"measurement": "Potency", "setting": "[3]", "value": "inactive"}]}
{"smiles": "CC(C)C[C@@H]1NC(=O)[C@H](CCCN)NC(=O)[C@H](C(C)C)NC(=O)[C@@H]2CCCN2C(=O)[C@@H](Cc2ccccc2)NC(=O)[C@H](CC(C)C)NC(=O)[C@H](CCCN)NC(=O)[C@H](C(C)C)NC(=O)[C@@H]2CCCN2C(=O)[C@@H](Cc2ccccc2)NC1=O", "note": "(cyclo(V[Orn]L[dF]PV[Orn]L[dF]P))", "values": [{"measurement": "max activation", "setting": "[1]", "value": "-16.3% (inactive)"}, {"measurement": "Potency", "setting": "[2]", "value": "inactive"}, {"measurement": "Potency", "setting": "[3]", "value": "inactive"}]}
{"smiles": "CCOC(=O)Cc1ccc(-c2ccccc2)cc1", "values": [{"measurement": "max activation", "setting": "[1]", "value": "-3.15% (inactive)"}, {"measurement": "Potency", "setting": "[2]", "value": "inactive"}, {"measurement": "Potency", "setting": "[3]", "value": "inactive"}]}
{"smiles": "Nc1cc(Cl)c(NC2=NCCN2)c(Cl)c1", "values": [{"measurement": "max activation", "setting": "[1]", "value": "-1.9% (inactive)"}, {"measurement": "Potency", "setting": "[2]", "value": "inactive"}, {"measurement": "Potency", "setting": "[3]", "value": "inactive"}]}
{"smiles": "CC1(C)CCC(NC(=O)[C@@H](N)CCC(=O)O)CC1", "values": [{"measurement": "max activation", "setting": "[1]", "value": "-2.85% (inactive)"}, {"measurement": "Potency", "setting": "[2]", "value": "inactive"}, {"measurement": "Potency", "setting": "[3]", "value": "inactive"}]}
{"smiles": "OCl", "values": [{"measurement": "max activation", "setting": "[1]", "value": "0.862% (inactive)"}, {"measurement": "Potency", "setting": "[2]", "value": "inactive"}, {"measurement": "Potency", "setting": "[3]", "value": "inactive"}]}
{"smiles": "CNCC(=O)N[C@@H](CCCN=C(N)N)C(=O)N[C@H](C(=O)N[C@@H](Cc1ccc(O)cc1)C(=O)N[C@H](C(=O)N[C@@H](Cc1cnc[nH]1)C(=O)N1CCC[C@H]1C(=O)N[C@@H](C)C(=O)O)C(C)C)C(C)C", "values": [{"measurement": "max activation", "setting": "[1]", "value": "-0.307% (inactive)"}, {"measurement": "Potency", "setting": "[2]", "value": "inactive"}, {"measurement": "Potency", "setting": "[3]", "value": "inactive"}]}
{"smiles": "CC1(C)S[C@@H]2[C@H](NC(=O)[C@@H](NC(=O)N3CCNC3=O)c3ccccc3)C(=O)N2[C@H]1C(=O)O", "values": [{"measurement": "max activation", "setting": "[1]", "value": "-1.76% (inactive)"}, {"measurement": "Potency", "setting": "[2]", "value": "inactive"}, {"measurement": "Potency", "setting": "[3]", "value": "inactive"}]}
{"smiles": "NCC[C@H](O)C(=O)N[C@@H]1C[C@H](N)[C@@H](O[C@H]2O[C@H](CN)CC[C@H]2N)[C@H](O)[C@H]1O[C@H]1O[C@H](CO)[C@@H](O)[C@H](N)[C@H]1O", "values": [{"measurement": "max activation", "setting": "[1]", "value": "-1.85% (inactive)"}, {"measurement": "Potency", "setting": "[2]", "value": "inactive"}, {"measurement": "Potency", "setting": "[3]", "value": "inactive"}]}
